An excerpt weighted towards active compounds, which were near 2% of everything screened.
cytoskel mod: modifiers of F-actin cytoskeleton organization, primary screen, imaging, HUVEC, phalloidin staining, high-content imaging. inhibition, % at 2 µM. 91,000 compounds, 0.18% hits. HUVEC TNFa F-actin phalloidin imaging. AID 836, 2007;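 active means inhibition above the batch mean plus 3 SD and confirmed as a hit by visual image inspection, cut at about 30% in these data, passing the limit was not always enough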
E-sel TNF inh: E-selectin induction blockers in HUVEC – imaging, immunofluorescence, high content, primary screen; HUVEC TNFa-induced E-selectin immunofluorescence; inhibition, % at 2 µM; 120,000 compounds, 0.71% hits;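 active means inhibition above the batch mean plus 3 SD, and confirmed as a hit on visual image review, cut at about 43% in these data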;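 further: 0% = TNF-stimulated DMSO wells and 100% = unstimulated control wells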
VCAM1 TNFa inh: inhibitors of TNFa-induced VCAM1 expression, primary screen, imaging, HUVEC, TNFa stimulus, immunofluorescence; AID 802, 2007; inhibition, % at 2 µM; 95,000 compounds, 0.48% hits; HUVEC TNFa-induced VCAM-1 immunofluorescence, high-content imaging;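 active means inhibition above the batch mean plus 3 SD, with images confirmed as a hit by eye, cut at about 37% in these data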;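 further: 0% = TNF-stimulated DMSO wells and 100% = unstimulated control wells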
HUVEC tox TNFa: cytotoxicity in TNFa-stimulated HUVEC, primary screen, cytotoxicity control for VCAM1 expression modulator project, imaging, Hoechst nuclei count | HUVEC TNFalpha-stimulated, Hoechst cell count | 93,000 compounds, 0.17% hits | cell count reduction, % at 2 µM;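 active means cell count reduction exceeding the screen mean by over 5 SD, scaled to untreated wells per plate, cut at about 78% in these data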;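 further: cells counted after 24 h of TNF alpha exposure following the 1 h pretreatment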
PLAP act: PLAP enzyme activators, biochemical, luminescence, HTS | Alkaline phosphatase, placental type (Homo sapiens), P05187 | purified PLAP enzyme, luminescent substrate read-out; hits give high values | activation fold at 20 µM | 96,000 compounds, 1.2% hits; in the data active means activation fold above about 2
Target sequence (P05187 whole entry, looked up): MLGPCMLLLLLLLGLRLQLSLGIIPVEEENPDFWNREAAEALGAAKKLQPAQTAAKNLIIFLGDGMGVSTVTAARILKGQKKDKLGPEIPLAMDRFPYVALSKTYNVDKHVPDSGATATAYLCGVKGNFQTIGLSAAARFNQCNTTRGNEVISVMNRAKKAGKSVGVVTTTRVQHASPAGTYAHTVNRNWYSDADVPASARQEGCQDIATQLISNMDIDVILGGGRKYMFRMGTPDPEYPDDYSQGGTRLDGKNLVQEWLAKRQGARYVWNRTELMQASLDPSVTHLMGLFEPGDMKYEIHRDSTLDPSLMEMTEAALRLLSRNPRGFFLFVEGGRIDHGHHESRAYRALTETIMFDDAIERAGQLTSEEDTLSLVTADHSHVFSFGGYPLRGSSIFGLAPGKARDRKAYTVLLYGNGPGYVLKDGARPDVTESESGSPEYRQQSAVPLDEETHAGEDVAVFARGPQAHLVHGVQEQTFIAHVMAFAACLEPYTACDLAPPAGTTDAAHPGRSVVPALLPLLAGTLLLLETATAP
Starred values were filed as active, the others as inactive; · = no result given.

SMILES	cytoskel mod	E-sel TNF inh	VCAM1 TNFa inh	HUVEC tox TNFa	PLAP act
O=S(=O)(c1ccc(Br)s1)N1CCN(c2ccccc2)CC1	36*	-4	84*	20	0.8
O=c1cc(-c2ccccc2)c2ccccc2[nH]1	-30	65*	10	-17	0.7
CCc1ccccc1NC(=O)CSc1nnc([C@@H]2CCCN2C(=O)OC(C)(C)C)o1	19	·	20	-41	2.1*
O=c1cc(-c2ccc(F)cc2)[nH][nH]1	·	3	·	·	·
CC(C)C1O/C(=N/C(=O)Nc2ccc(Cl)c(Cl)c2)NC1=O (centres undefined)	-6	-1	-2	-11	1
COC(=O)c1ccc(CSc2nc3ccc(C)cc3[nH]2)o1	0	·	10	-9	2.2*
CS(=O)(=O)N1CCN(c2ccccc2NC(=O)c2ccco2)CC1	-5	-5	6	0	0.9
c1coc(Cn2c(SCc3nc4ccccc4[nH]3)nnc2-c2cnccn2)c1	17	26	-13	-21	2.2*
CCOC(=O)c1ccc(Nc2c(CC)c(C)nc3ncnn23)cc1	-5	4	-46	-4	·
CNc1c([N+](=O)[O-])cnn1-c1ccc(Cl)cc1	50*	-36	7	-12	1.2
Nc1ccc(C(=O)OCC(=O)NC2CC2)cc1[N+](=O)[O-]	·	-17	·	·	·
Cc1ccc(S(=O)(=O)N(C)CCCC(=O)Nc2cc(C)ccc2C)cc1	·	97*	·	·	·
CC(C)=C1SC(N2CCN(c3ccc(C)cc3)CC2)=NC1=O	-4	63*	12	-15	·
O=C(COc1ccccc1-c1ccccc1)N/N=C/c1cccc2ccccc12	-31	17	69*	55	0.9
C=CCn1c(-c2cccc3ccccc23)n[nH]c1=S	-8	12	2	3	2.8*
Cc1[nH]c(=O)cc2ccccc12	2	11	8	-14	1
Cn1nc(C(F)(F)F)c(C(=O)Nc2ccc(F)cc2F)c1Sc1ccc(Cl)cc1	·	·	·	·	0.8
CCN(C(=O)COC(=O)c1cc(C)n(-c2ccc(F)cc2)c1C)C1CCS(=O)(=O)C1 (centres undefined)	-11	100*	3	4	1.7
Cc1nn(C(C)C(=O)NNC(=S)Nc2ccc(Cl)cc2)c(C)c1[N+](=O)[O-] (centres undefined)	9	-8	13	-9	2.4*
O=C(CCn1c2c(c3ccccc31)CCCC2)NNC(=O)c1ccccc1[N+](=O)[O-]	·	81*	·	·	·
Cc1cc(C(=O)CN2C(=O)NC(c3ccccc3)(c3ccccc3)C2=O)c(C)n1Cc1ccccc1	11	23	6	36	1.2
CCOC(=O)C1CCN(Cc2ccccc2C)CC1	30*	8	-11	-40	1.4
COc1ccc(NC(=O)C2CCCN2S(=O)(=O)c2ccc(F)cc2)cc1 (centres undefined)	1	·	2	-17	0.8
Cc1ccc(C(=O)Nc2ccc(O)cc2C(=O)O)cc1C	·	-8	-3	4	0.9
CCOc1cc(C2CC(=O)N3CN(C4CCCCC4)CSC3=C2C#N)ccc1O (centres undefined)	2	·	38	82*	1.3
SMILES	cytoskel mod	E-sel TNF inh	VCAM1 TNFa inh	HUVEC tox TNFa	PLAP act
COc1ccccc1NC(=O)c1ccc(NC(=O)CSc2ncccn2)cc1	·	-19	·	·	·
C=CCc1ccc(OCCCOc2ccc(C)cc2OC)c(OC)c1	-3	-45	-9	-4	1.3
N=C1C(c2nc3ccccc3[nH]2)=C(O)CN1c1ccccc1	-10	-4	11	-26	1.2
CC(=Nc1ccc(C)c(C)c1)C1=C(O)CSC1=O	-68	5	0	2	0.9
COc1ccc(S(=O)(=O)n2ccc(-c3ccc(OCCN(C)c4ccccn4)cc3)n2)cc1	66*	29	0	-16	1.2
CCn1c(-c2cc(-c3ccc(OC(C)C)cc3)nc3ccccc23)n[nH]c1=S	9	-16	8	-7	2.2*
Cc1ccc(C)c(C(=O)CSc2n[nH]c(C)n2)c1	12	3	-4	-20	1.8
CCc1ccc(S(=O)(=O)NCc2cn3ccccc3n2)s1	6	0	-6	-6	2*
CCOC(=O)c1ccc(NC(=O)Nc2ccc3c(c2)OCCO3)cc1	28	-14	-8	-25	·
